Compound activity from PubChem.
Hits are enriched below; roughly 19% of the tested compounds scored in any of these assays.
TDP1 cell CPT: qHTS for Inhibitors of human tyrosyl-DNA phosphodiesterase 1 (TDP1): qHTS in cells in presence of CPT. AID 686979, 2013. hit rate 12% among 420,000. chicken DT40 Tdp1-/-;hTDP1 cells + 20 nM CPT, ATP luminescence, 48 h. Potency, µM (doses to about 46.2 µM), for inactives: top-dose activity change, negative = growth inhibition, hits mostly inhibitors; further: potency means the concentration at half of the fitted maximal effect; nearly all actives have a fitted effect of over 55% in size
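Cell growth measured by CellTiter-Glo luminescence after a minimum 48 h, 37 C compound exposure with 20 nM CPT in Tdp1-knockout DT40 cells stably expressing hTDP1, seeded 400/well; qHTS titration format.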
HT1080NT lethal: qHTS for induction of synthetic lethality in tumor cells producing 2HG: qHTS for the HT-1080-NT fibrosarcoma cell line; hit rate 1.6% among 360,000; Potency, µM (series often up to 46.1 µM), without a hit: at the top dose activity, negative = less viability, most hits filed as cytotoxic; AID 686970, 2013; HT-1080-NT fibrosarcoma viability, CellTiter-Glo ATP luminescence, 48 h;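 further: NT is the 2HG producing partner of a matched IDH1 knockdown line; potency means the concentration at half of the fitted maximal effect; 0% = DMSO-treated cells and -100% = media-only wells without cells; nearly all actives have a fitted effect of over 55% in size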
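750 cells/well, RPMI + 5% FBS; 2 h settle, compound pin-transfer, 48 h at 37 degrees C. CellTiter-Glo 10 min RT, luminescence. Normalized to DMSO and media-only wells.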
DT40 TDP1 no CPT: qHTS for Inhibitors of human tyrosyl-DNA phosphodiesterase 1 (TDP1): qHTS in cells in absence of CPT; DT40 Tdp1-/- hTDP1 cells, no CPT, ATP luminescence, 48 h; Potency, µM (highest dose often 46.2 µM), for the others: top-dose activity change, negative = growth inhibition, actives largely listed as inhibitors; hit rate 15% among 420,000; further: potency means the concentration at half of the fitted maximal effect; nearly all actives have a fitted effect of over 55% in size
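A cellular qHTS used chicken DT40 cells lacking endogenous Tdp1 but carrying stably transfected human TDP1. Compounds were applied without camptothecin, and cell growth kinetics were judged by ATP-dependent luminescence after ≥48 hr.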
IL-1B inflam inh: qHTS for Inhibitors of Inflammasome Signaling: IL-1-beta AlphaLISA Primary Screen | activity change, % at 57.5 µM | THP-1 LPS/ATP IL-1B secretion, AlphaLISA, 16 h; hits give low values | hit rate 4.7% among 360,000; in the data active means activity change below about -50%; inconclusive means mostly about -30% to -49%
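Secreted IL-1B measured by AlphaLISA bead assay after 16 h compound exposure of THP-1 cells; compounds (final up to 57.5 uM) added 1 h before LPS (250 ng/mL) and ATP (1.25 mM) stimulation; lower signal means less secretion.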
uPA generation: qHTS for Inhibitors of Cell Surface uPA Generation. cell surface uPA generation assay, qHTS. Potency, µM (highest dose often 38.3 µM), without a hit: top-dose activity change, negative = inhibition, usual class: inhibitors. hit rate 0.31% among 330,000. AID 540303, 2011; active means well fitted inhibition curve with a large enough effect; inconclusive means small, poorly fitted or top-dose-only effect; inactive means no such curve, though single readings can be large or run the other way; tested in mouse RAW 264.7 cells; further: potency means the concentration at half of the fitted maximal effect; nearly all actives have a fitted effect of over 55% in size
HT1080 IDH1KD tx: qHTS for induction of synthetic lethality in tumor cells producing 2HG: qHTS for the HT-1080-IDH1KD cell line; HT-1080 IDH1 knockdown viability, ATP luminescence, 48 h; Potency, µM (titrated, usually from 46.1 µM), without a hit: at the highest dose activity, negative = toxicity, actives largely listed as cytotoxic; hit rate 2% among 360,000; AID 686971, 2013;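 further: potency means the concentration at half of the fitted maximal effect; 0% = DMSO wells and -100% = cell-free medium wells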
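Knockdown cells (IDH1KD HT-1080) received compounds 2 h after plating at 750 cells/well and were kept 48 h at 37 °C in 5% FBS RPMI. A CellTiter-Glo luminescence read gave % activity for curve fitting.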
Starred values were filed as active, the others as inactive. Unless noted, the call rests on the fitted dose curve; in most records, active means well fitted curve in the direction sought with a large enough effect; inconclusive means small, poorly fitted or top-dose-only effect, or another doubt; inactive means no such curve, though single readings can be large; an effect the other way counts as inactive or inconclusive. Unless noted, on the % scale 0 is the no-effect control and ±100 the full control effect.

`COc1ccc(-c2csc(NC(=O)CS(=O)(=O)c3ccc(F)cc3)n2)cc1OC` gave TDP1 cell CPT inconclusive, HT1080NT lethal 0.0%, DT40 TDP1 no CPT inconclusive, IL-1B inflam inh inconclusive, uPA generation -1.5% and HT1080 IDH1KD tx 0.2%.
COC(=O)c1ccc(OCCOc2ccccc2C)cc1 was read as TDP1 cell CPT 3.5%, HT1080NT lethal 4.9%, DT40 TDP1 no CPT -4.6%, IL-1B inflam inh 0.2, uPA generation 3.0% and HT1080 IDH1KD tx 1.6%.
`CN(Cc1ccccc1)C(=O)c1nc2ccccn2c1CN1CCC(N2CCOCC2)CC1` gave TDP1 cell CPT -3.1%, HT1080NT lethal 3.0%, DT40 TDP1 no CPT -6.2%, IL-1B inflam inh 9.4, uPA generation -8.4% and HT1080 IDH1KD tx 1.1%.
Screening CC(C)c1nn2c(=O)cc(COC(=O)CNC(=O)c3ccccc3)nc2s1 returned TDP1 cell CPT -22.5% and DT40 TDP1 no CPT -13.4%.
`O=C(N/N=C/C(Br)=C/c1ccccc1)c1cc(-c2ccco2)[nH]n1` gave TDP1 cell CPT 6.51µM*, HT1080NT lethal inconclusive, DT40 TDP1 no CPT 8.2µM*, IL-1B inflam inh -68.3*, uPA generation -29.8% and HT1080 IDH1KD tx inconclusive.
For O=[N+]([O-])c1ccccc1CN1CCN(Cc2c[nH]c3ccccc23)CC1 the results were TDP1 cell CPT 2.91µM*, HT1080NT lethal -2.8%, DT40 TDP1 no CPT 3.66µM*, IL-1B inflam inh inconclusive, uPA generation -15.2% and HT1080 IDH1KD tx -25.9%.
Screening C=CCOc1cccc(/C=C2\C(=O)N(Cc3ccc(C)cc3)C(C)=C2C(=O)OC)c1 returned TDP1 cell CPT inconclusive, HT1080NT lethal -19.4%, DT40 TDP1 no CPT 23.1µM*, IL-1B inflam inh -90.9*, uPA generation -6.3% and HT1080 IDH1KD tx -15.7%.
`CCOC(=O)c1c(NC(=O)CSc2nc(C)cc(C)c2C#N)sc(C(C)=O)c1C` gave TDP1 cell CPT 9.2µM*, HT1080NT lethal inconclusive, DT40 TDP1 no CPT 7.31µM*, IL-1B inflam inh 11.7, uPA generation 2.0% and HT1080 IDH1KD tx -15.9%.
CCOc1ccc(CCNC(=O)CCc2nnc3ccc(N4CCOCC4)nn23)cc1 was read as TDP1 cell CPT -23.8%, HT1080NT lethal 9.3%, DT40 TDP1 no CPT -13.9%, IL-1B inflam inh inconclusive, uPA generation -8.2% and HT1080 IDH1KD tx 1.8%.
Screening COc1ccc(CN2CCNC(=O)C2CC(=O)N(C)C2CCOCC2)c(F)c1 (configuration not stated) returned TDP1 cell CPT -4.2%, HT1080NT lethal 6.4%, DT40 TDP1 no CPT -1.0%, IL-1B inflam inh 0.0, uPA generation 5.6% and HT1080 IDH1KD tx 14.6%.
`O=C(CSc1nc2nn(-c3ccccc3)c(=O)c-2c2n1CCCCC2)Nc1ccc(F)c(F)c1` gave TDP1 cell CPT inconclusive, HT1080NT lethal 10.6%, DT40 TDP1 no CPT inconclusive, IL-1B inflam inh -27.7, uPA generation -0.6% and HT1080 IDH1KD tx 2.0%.
Screening COCCNC(=O)c1nn(-c2ccc(C)cc2)c(=O)n(C)c1=O returned TDP1 cell CPT -7.5% and DT40 TDP1 no CPT -13.3%.
`CCN(C)C1CN(Cc2cn(Cc3cccc(C(F)(F)F)c3)nn2)S(=O)(=O)C1` (configuration not stated) gave TDP1 cell CPT 0.3%, HT1080NT lethal 18.5%, DT40 TDP1 no CPT -28.8%, IL-1B inflam inh -19.8 and HT1080 IDH1KD tx 6.0%.
`CCOc1ccc(OCC)c(NC(=O)CCc2nc3cccnc3n2Cc2cccs2)c1` gave TDP1 cell CPT inconclusive and DT40 TDP1 no CPT 16.4µM*.
Screening COc1cccc(OC)c1C(=O)N1CCN(Cc2c[nH]c3ccccc23)CC1 returned TDP1 cell CPT -28.1%, HT1080NT lethal -1.8%, DT40 TDP1 no CPT -28.5%, IL-1B inflam inh 0.0 and HT1080 IDH1KD tx -2.4%.
`Cc1ccc(S(=O)(=O)CCSc2nc(C)cc(C)c2C#N)cc1` gave TDP1 cell CPT inconclusive, HT1080NT lethal inconclusive, DT40 TDP1 no CPT inconclusive, IL-1B inflam inh 0.0, uPA generation -7.9% and HT1080 IDH1KD tx inconclusive.
CC(=O)C1=C(O)C(=O)N(c2ccc(Br)cc2)C1c1ccccc1[N+](=O)[O-] (configuration not stated) was read as TDP1 cell CPT -3.3%, HT1080NT lethal -11.8%, DT40 TDP1 no CPT -3.6%, IL-1B inflam inh 8.5, uPA generation 1.6% and HT1080 IDH1KD tx -1.9%.
`Cc1ccc(NC(=S)NNC(=O)c2c([N+](=O)[O-])c(C)nn2C)cc1` gave TDP1 cell CPT 4.3%, HT1080NT lethal 5.62µM*, DT40 TDP1 no CPT -2.9%, IL-1B inflam inh 30.4 and HT1080 IDH1KD tx 5.01µM*.
O=C(CSc1nnc(Cc2cccs2)n1Cc1ccco1)Nc1cc(Cl)cc(Cl)c1 was read as TDP1 cell CPT 25.9µM*, HT1080NT lethal -24.3%, DT40 TDP1 no CPT inconclusive, IL-1B inflam inh inconclusive, uPA generation 6.8% and HT1080 IDH1KD tx -24.4%.
For O=c1c2ccccc2nc(COc2ccccc2)n1/N=C/c1cc([N+](=O)[O-])ccc1O the results were TDP1 cell CPT 6.51µM*, HT1080NT lethal -25.1%, DT40 TDP1 no CPT 13µM*, IL-1B inflam inh 45.9, uPA generation -21.4% and HT1080 IDH1KD tx -28.2%.
COc1ccccc1N1CCN(C(=O)c2ccc(N(C)S(=O)(=O)c3ccccc3)cc2)CC1 was read as TDP1 cell CPT inconclusive, HT1080NT lethal -20.4%, DT40 TDP1 no CPT inconclusive, IL-1B inflam inh 1.6, uPA generation -2.2% and HT1080 IDH1KD tx -18.0%.
`CC1CCN(C(=O)Cn2cnc3c2c(=O)n(C)c(=O)n3C)c2ccccc2S1` (configuration not stated) gave TDP1 cell CPT inconclusive, HT1080NT lethal -0.4%, DT40 TDP1 no CPT 18.4µM*, IL-1B inflam inh 62.6, uPA generation 1.6% and HT1080 IDH1KD tx -2.3%.
`COc1ccccc1NC(=O)CN(c1ccc(C(C)C)cc1)S(=O)(=O)c1c(C)noc1C` gave TDP1 cell CPT 18.4µM* and DT40 TDP1 no CPT 23.1µM*.
For Cc1ccc(-n2[nH]c(C)c(C=NCc3ccncc3)c2=O)cc1 the results were TDP1 cell CPT inconclusive, HT1080NT lethal inconclusive, DT40 TDP1 no CPT inconclusive, IL-1B inflam inh 33.3, uPA generation -7.2% and HT1080 IDH1KD tx inconclusive.
Screening Cc1noc(C)c1COc1ccc(C(=O)N2CCCC(C(F)(F)F)C2)cc1 (configuration not stated) returned TDP1 cell CPT inconclusive, HT1080NT lethal -0.6%, DT40 TDP1 no CPT inconclusive, IL-1B inflam inh 22.2, uPA generation 0.9% and HT1080 IDH1KD tx -2.7%.
